Screening results deposited in PubChem BioAssay by several laboratories.
Rows were chosen to be rich in hits. Some 1.8% of all compounds tested hit in one or more screens of this group.
MBD2 inh: MBD2-methylated oligo binding inhibition; 370,000 compounds, 0.31% hits; AID 686964; TR-FRET, MBD2 binding to methylated oligonucleotide; inhibition, % at 4.4 µM; in the data active = inhibition above about 13%
Target sequence (Q9UBB5 whole entry, looked up): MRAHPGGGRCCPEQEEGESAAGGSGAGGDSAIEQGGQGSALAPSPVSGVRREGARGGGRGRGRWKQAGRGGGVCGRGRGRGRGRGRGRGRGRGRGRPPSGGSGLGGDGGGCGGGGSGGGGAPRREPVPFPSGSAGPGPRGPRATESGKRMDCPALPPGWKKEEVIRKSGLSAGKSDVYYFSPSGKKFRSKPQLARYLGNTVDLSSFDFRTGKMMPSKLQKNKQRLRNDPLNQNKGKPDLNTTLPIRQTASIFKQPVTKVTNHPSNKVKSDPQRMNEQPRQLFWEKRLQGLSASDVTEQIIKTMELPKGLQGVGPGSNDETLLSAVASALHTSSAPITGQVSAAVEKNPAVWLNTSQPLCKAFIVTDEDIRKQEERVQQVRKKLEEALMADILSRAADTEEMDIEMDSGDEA
Neddylation inh: blocks human cullin neddylation. P61081+Q13564. TR-FRET cullin neddylation, biochemical. calls only at 25 µM. 360,000 compounds, 0.58% hits. AID 651699; in the data active = inhibition above about 36%
UHRF1 binding: UHRF1 methyl-DNA binding inhibition | UHRF1 binding to methylated oligo, TR-FRET | AID 687016 | inhibition, % at 4.4 µM | 370,000 compounds, 0.75% hits | Q96T88; in the data active = inhibition above about 21%;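 note: UHRF1 SRA domain binding a hemimethylated CpG hairpin DNA probe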
UBC13 polyUb: blocks human UBC13 polyubiquitin chain formation | 330,000 compounds, 0.47% hits | TR-FRET | P61088 | inhibition, % at 20 µM; in the data active = inhibition above about 45%, passing the limit was not always enough
Target sequence (P61088 whole entry, looked up): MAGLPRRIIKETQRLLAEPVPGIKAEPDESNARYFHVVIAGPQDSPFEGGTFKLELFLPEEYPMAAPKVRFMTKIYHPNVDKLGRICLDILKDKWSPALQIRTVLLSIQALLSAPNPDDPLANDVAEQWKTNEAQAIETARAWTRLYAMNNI
Casp3 UBC13 ctr: inhibits human caspase-3 in UBC13 counter-screen. AID 488856. inhibition, % at 20 µM. 1,400 compounds, 4% hits. shares compounds with UBC13 polyUb. Recombinant caspase-3, Caspase-Glo 3/7 luminescence, 60 min;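 active = mean inhibition across replicates above about 26%, limit read from the data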
UBC13 confirm: confirmation of human UBC13 polyubiquitin inhibitors; shares compounds with UBC13 polyUb; 1,400 compounds, 68% hits; UBC13 polyubiquitination, TR-FRET, biochemical; inhibition, % at 10 µM; in the data active = inhibition above about 45%
A number is an active result.

How did COc1cc2sc(-c3ccc(S(C)(=O)=O)cc3)c(C(=O)NCCCCO)c2cc1OC do in these assays?
MBD2 inh: inactive; UHRF1 binding: inactive; UBC13 polyUb: 46.1; Casp3 UBC13 ctr: inactive; UBC13 confirm: inactive

What do the screens show for `CCCC#Cc1ccc2c(c1)COc1c3ccccc3nn1-2`?
MBD2 inh: inactive; Neddylation inh: inactive; UHRF1 binding: inactive; UBC13 polyUb: inactive

How did Cc1cc(Sc2nccn2C)ncc1[N+](=O)[O-] do in these assays?
MBD2 inh: inactive; Neddylation inh: inactive; UHRF1 binding: inactive; UBC13 polyUb: inactive

How did C#CCOCCOCCOCCNc1nc(N2CCOCC2)nc(N2CCN(C(=O)[C@H](Cc3ccc(O)cc3)n3cc([C@@H](N)C(C)CC)nn3)CC2)n1 (some centres undefined) do in these assays?
MBD2 inh: inactive; Neddylation inh: inactive; UHRF1 binding: inactive; UBC13 polyUb: inactive

How did O=C(CSc1cc(Cl)ccc1Cl)NCC(=O)Nc1ccc(F)c(F)c1F do in these assays?
MBD2 inh: inactive; Neddylation inh: inactive; UHRF1 binding: inactive; UBC13 polyUb: 71; Casp3 UBC13 ctr: inactive; UBC13 confirm: 79

What do the screens show for `C#CCOCCOCCOCCNc1nc(N2CCN(C(=O)CCCCCCCCCCNC(=O)[C@H]([C@@H](C)CC)n3cc(CCCCN=C(N)N)nn3)CC2)nc(N2CCN(C(=O)CCCCCCCCCCNC(=O)[C@@H]([C@H](C)O)n3cc(C)nn3)CC2)n1`?
Neddylation inh: inactive; UBC13 polyUb: 123; Casp3 UBC13 ctr: inactive; UBC13 confirm: 125

Results for CC[C@H](C)[C@@H]1NC(=O)c2cc([N+](=O)[O-])cc(F)c2NCCCC[C@@H](C(N)=O)NC(=O)[C@H](CCCCN)NC1=O ?
MBD2 inh: inactive; Neddylation inh: inactive; UHRF1 binding: inactive; UBC13 polyUb: 78; Casp3 UBC13 ctr: inactive; UBC13 confirm: 62

How did COC(=O)c1cc(=O)n(Cc2ccco2)c(=Nc2ccccc2)s1 do in these assays?
MBD2 inh: inactive; UHRF1 binding: inactive

Results for CCCCN1C(=N)N([C@@H](CCC)CN2CCC[C@H]2CN2C(N)=NC[C@@H]2Cc2ccccc2)C[C@H]1Cc1ccccc1 ?
MBD2 inh: inactive; Neddylation inh: inactive; UHRF1 binding: inactive; UBC13 polyUb: 54; Casp3 UBC13 ctr: inactive; UBC13 confirm: inactive

How did COc1cccc(-c2sc3ccccc3c2-c2ccc(OCCN3CCCC3)cc2)c1 do in these assays?
MBD2 inh: inactive; Neddylation inh: inactive; UHRF1 binding: inactive; UBC13 polyUb: 84; Casp3 UBC13 ctr: inactive; UBC13 confirm: 68

Results for COc1cccc(-c2sc3ccccc3c2-c2ccc(OCCN3CCCCC3)cc2)c1 ?
Neddylation inh: inactive; UBC13 polyUb: 69; Casp3 UBC13 ctr: inactive; UBC13 confirm: 62

What do the screens show for `Cn1c(=O)cc(OCC(=O)NCCCN2CCN(c3ccccc3F)CC2)c2ccccc21`?
MBD2 inh: inactive; Neddylation inh: inactive; UHRF1 binding: inactive; UBC13 polyUb: inactive

Results for COc1ccccc1-c1nc(C#N)c(N2CCC(Cc3ccccc3)CC2)o1 ?
MBD2 inh: inactive; UHRF1 binding: inactive; UBC13 polyUb: inactive

How did C#CCOCCOCCOCCNc1nc(N2CCN(C(=O)[C@H](CCCCN)n3cc([C@@H](N)CC(C)C)nn3)CC2)nc(N2CCN(C(=O)[C@H](CCCCN)n3cc([C@@H](N)CC(C)C)nn3)CC2)n1 do in these assays?
Neddylation inh: inactive; UBC13 polyUb: 77; Casp3 UBC13 ctr: inactive; UBC13 confirm: 84

What do the screens show for `C#CCOCCOCCOCCNc1nc(N2CCOCC2)nc(N2CCN(C(=O)CCCCCCCCCCNC(=O)[C@H]([C@@H](C)CC)n3cc(CCCCN=C(N)N)nn3)CC2)n1`?
MBD2 inh: inactive; Neddylation inh: inactive; UHRF1 binding: inactive; UBC13 polyUb: 77; Casp3 UBC13 ctr: inactive; UBC13 confirm: 70

Results for COc1cccc(-c2sc3ccccc3c2-c2ccc(OCCN(C)C)cc2)c1 ?
MBD2 inh: inactive; Neddylation inh: inactive; UHRF1 binding: inactive; UBC13 polyUb: 80; Casp3 UBC13 ctr: inactive; UBC13 confirm: 79

What do the screens show for `Cc1csc(N2CCN(c3cc4nc(-c5ccncc5)[nH]c4cc3Cl)CC2)n1`?
MBD2 inh: inactive; Neddylation inh: inactive; UHRF1 binding: inactive; UBC13 polyUb: inactive

What do the screens show for `CCOC(=O)C1(C)CCCN(C(=O)c2cc(F)cc(F)c2)C1` (centres undefined)?
MBD2 inh: inactive; Neddylation inh: inactive; UHRF1 binding: inactive

Results for OC(C#CCN1CCCCCC1)(c1ccccc1)c1cccnc1 (centres undefined) ?
MBD2 inh: inactive; Neddylation inh: inactive; UHRF1 binding: inactive; UBC13 polyUb: inactive

What do the screens show for `CC(C)C[C@H]1CN([C@@H](CC(C)C)CN2CCC[C@H]2CN2C(=O)C(=O)NC[C@@H]2Cc2ccccc2)C(=O)C(=O)N1CCc1ccccc1`?
MBD2 inh: inactive; Neddylation inh: inactive; UHRF1 binding: inactive

What do the screens show for `CN(CC(=O)Nc1c(Cl)cccc1Cl)C(=O)CNC(=O)c1ccc2c(c1)OCO2`?
MBD2 inh: inactive; Neddylation inh: inactive; UHRF1 binding: inactive; UBC13 polyUb: inactive

Results for Cc1noc(C)c1S(=O)(=O)Nc1ccc(C(=O)NC2CCCCC2C)cc1 (centres undefined) ?
MBD2 inh: inactive; Neddylation inh: inactive; UHRF1 binding: inactive; UBC13 polyUb: inactive

Results for CCOc1ccccc1C(=O)N[C@H](C(=O)NNC(=O)c1cccs1)C(C)C ?
MBD2 inh: inactive; Neddylation inh: inactive; UHRF1 binding: inactive; UBC13 polyUb: inactive

How did C#CCOCCOCCOCCNc1nc(N2CCN(C(=O)C(Cc3ccc(O)cc3)n3cc(C(N)C(C)CC)nn3)CC2)nc(N2CCN(C(=O)C(Cc3ccc(O)cc3)n3cc(C(N)C(C)CC)nn3)CC2)n1 (centres undefined) do in these assays?
MBD2 inh: inactive; Neddylation inh: inactive; UHRF1 binding: inactive; UBC13 polyUb: 49; Casp3 UBC13 ctr: inactive; UBC13 confirm: inactive

What do the screens show for `Cc1ccc(NC(=O)CN2C(=O)N/C(=C/c3cc(C)n(-c4ccc(C(=O)O)cc4)c3C)C2=O)cc1`?
MBD2 inh: inactive; Neddylation inh: inactive; UHRF1 binding: inactive

What do the screens show for `CC(=O)C1C(c2ccccc2)c2c(n[nH]c2C)CC1(C)O` (centres undefined)?
MBD2 inh: inactive; Neddylation inh: inactive; UHRF1 binding: inactive; UBC13 polyUb: inactive

How did CC1(C)CC(=O)C2=C(C1)NC(SCC(N)=O)=C(C#N)C21CCCCC1 do in these assays?
MBD2 inh: inactive; Neddylation inh: inactive; UHRF1 binding: inactive; UBC13 polyUb: inactive

What do the screens show for `N#Cc1ccc(Nc2nc(-c3ccc(O)cc3O)cs2)cc1C(F)(F)F`?
Neddylation inh: inactive; UBC13 polyUb: 68; Casp3 UBC13 ctr: inactive; UBC13 confirm: 55

What do the screens show for `Cn1cc(/C=N/Nc2ccccc2)c2ccccc21`?
MBD2 inh: inactive; Neddylation inh: inactive; UHRF1 binding: inactive; UBC13 polyUb: inactive
